Source: PubChem BioAssay (Broad Institute)
The list is a sample of the results.
miR-122 inh: miR-122 suppressors via Renilla sensor increase, primary screen, cell-based, Huh7 psiCHECK-miR122, Renilla luciferase, single point; 48 h; activation, % at 12.5 µM; 340,000 compounds, 0.14% hits; AID 623901, 2012;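 active = mean activation of 30% or more, with every replicate also reaching 30%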;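 also: 0% = median of neutral control wells and 100% = median of positive control wells; higher luciferase signal means stronger suppression of miR-122 activity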
* = called active by the depositor.

SMILES | miR-122 inh
COCC#Cc1cnc2c(c1)C(=O)N([C@@H](C)CO)C[C@@H](C)[C@@H](CN(C)Cc1ccccc1)O2 | -0.3
C[C@H](CO)N1C[C@H](C)[C@@H](CN(C)C(=O)Nc2ccccc2)Oc2cc(-c3cccc(C(=O)N(C)C)c3)ccc2S1(=O)=O | 9.5
CCC(=O)N(C)C[C@H]1Oc2cc(-c3cccnc3)ccc2S(=O)(=O)N([C@@H](C)CO)C[C@H]1C | 1.6
COc1ccc(NC(=O)c2cccc(S(=O)(=O)Nc3ccc(Br)cc3)c2)cn1 | -102.6
C[C@@H]1CN([C@@H](C)CO)C(=O)Cc2cc(NC(=O)CCCCCC(=O)Nc3ccccc3N)ccc2O[C@@H]1CN(C)Cc1ccc(Oc2ccccc2)cc1 | 12.1
C[C@H](CO)N1C[C@H](C)[C@H](CN(C)C(=O)Nc2ccc3c(c2)OCO3)Oc2ncc(-c3cccc(C(F)(F)F)c3)cc2C1=O | 33.1*
COCC(=O)N(C)C[C@@H]1Oc2ncc(C#Cc3ccccc3OC)cc2C(=O)N([C@H](C)CO)C[C@H]1C | 1.3
COc1ccccc1-c1cnc2c(c1)C(=O)N([C@@H](C)CO)C[C@@H](C)[C@@H](CN(C)Cc1ccccc1)O2 | -2.2
C[C@H]1CN([C@@H](C)CO)C(=O)c2cc(-c3ccc(F)cc3)cnc2O[C@H]1CN(C)CC1CCOCC1 | -6.6
C[C@H](O)C#Cc1ccc2c(c1)O[C@H](CN(C)C)[C@H](C)CN([C@@H](C)CO)S2(=O)=O | 3.4
CCC(=O)N(C)C[C@@H]1Oc2ncc(C#Cc3ccccc3OC)cc2C(=O)N([C@H](C)CO)C[C@H]1C | 6.2
